Laboratory results: ChEMBL document CHEMBL1201862, “PubChem BioAssay data set” (2004)
The whole screen tested about 360,000 compounds, of which about 25,000 (6.9%) were called active. Not shown: some 9% with an inconclusive outcome. The calls are words filed in the database; no cut-off is given here. Only a selection was taken, and actives are over-represented in it overall.

biological target: Luciferin 4-monooxygenase (Photinus pyralis) (UniProt P08659); assay: qHTS profiling assay for firefly luciferase inhibitor/activator using purified enzyme and Km concentrations of substrates (counterscreen for miR-21 project). [Related pubchem assays (depositor defined):AID2288, AID2289, AID2598, AID411]; type: functional
Sequence (P08659 whole entry): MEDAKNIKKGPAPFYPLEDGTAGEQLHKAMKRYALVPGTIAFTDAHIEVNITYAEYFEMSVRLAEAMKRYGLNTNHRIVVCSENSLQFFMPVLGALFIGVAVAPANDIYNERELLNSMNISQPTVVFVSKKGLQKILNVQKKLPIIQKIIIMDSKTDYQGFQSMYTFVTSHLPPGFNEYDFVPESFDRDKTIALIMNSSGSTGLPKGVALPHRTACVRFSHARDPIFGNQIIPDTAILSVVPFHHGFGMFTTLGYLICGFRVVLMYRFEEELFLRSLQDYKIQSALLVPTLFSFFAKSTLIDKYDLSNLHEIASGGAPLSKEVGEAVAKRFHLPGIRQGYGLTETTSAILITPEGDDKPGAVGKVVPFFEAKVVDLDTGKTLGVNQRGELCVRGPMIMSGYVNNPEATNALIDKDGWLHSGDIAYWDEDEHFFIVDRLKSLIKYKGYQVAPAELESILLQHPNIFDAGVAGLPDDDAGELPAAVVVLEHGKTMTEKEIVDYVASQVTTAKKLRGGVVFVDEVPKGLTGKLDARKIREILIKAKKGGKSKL

SMILES	Potency
O=C(O)c1cc(-c2ccc(F)cc2F)ccc1O	15.1 µM (active)
Cc1ccccc1N=C(S)N(CCCN1CCOCC1)Cc1cccnc1	inactive
Cn1c(NCCN2CCOCC2)nc2c1c(=O)n(Cc1cccc(Cl)c1)c(=O)n2C	inactive
O=C(NC1CCCC1)c1cc(Cl)ccc1[N+](=O)[O-]	inactive
